Reference: PubChem BioAssay (Tox21)
Records with an inconclusive call do not appear. Activity calls are given as the source filed them. Calls follow the shape of the dose curve; as a rule, active = well fitted inhibition curve with a large enough effect in the repeat runs; inconclusive = weak or mixed curves; inactive = no such curve, though single readings can be large or run the other way.

Target: Cytochrome P450 2C9 (Homo sapiens) (UniProt P11712)
Assay: Cytochrome P450 Family 2 Subfamily C Member 9 (CYP2C9) small molecule antagonists: luciferase reporter qHTS assay (AID 1671198)
Conditions: P450-Glo CYP2C9 enzyme assay, luciferin luminescence; series mostly up to 115 µM
Outline: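 Enzyme-substrate mix preincubated with compound 10 min at room temperature; reaction started with NADPH regeneration solution, 1 h 37C. Luminescent luciferin product read after 20 min detection reagent.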
Also: nearly all actives have a fitted effect of over 50% in size.
Potency is read from the fitted curve at half-maximal effect.

Chain of Cytochrome P450 2C9 (Homo sapiens) (P11712 whole entry, looked up): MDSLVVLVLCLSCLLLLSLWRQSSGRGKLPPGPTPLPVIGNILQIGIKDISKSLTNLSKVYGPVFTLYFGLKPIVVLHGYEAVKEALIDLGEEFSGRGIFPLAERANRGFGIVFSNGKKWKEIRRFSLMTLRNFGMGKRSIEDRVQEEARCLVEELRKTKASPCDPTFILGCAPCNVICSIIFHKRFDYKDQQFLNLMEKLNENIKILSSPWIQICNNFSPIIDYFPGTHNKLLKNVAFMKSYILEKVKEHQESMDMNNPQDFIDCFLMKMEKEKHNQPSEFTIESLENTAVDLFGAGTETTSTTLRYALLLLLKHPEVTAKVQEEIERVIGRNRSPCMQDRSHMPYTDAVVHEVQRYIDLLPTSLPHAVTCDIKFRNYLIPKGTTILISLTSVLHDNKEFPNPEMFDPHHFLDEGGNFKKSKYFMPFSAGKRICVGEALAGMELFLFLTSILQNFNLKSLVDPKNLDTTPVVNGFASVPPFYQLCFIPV

| SMILES | Potency |
| --- | --- |
| CCCCOC(=O)CC | inactive |
| O=C(O)c1cc(-c2ccc(F)cc2F)ccc1O | 24.5 µM (active) |
| c1ccc(C(O[C@@H]2CCCN(CCc3ccc4c(c3)OCO4)C2)c2ccccc2)cc1 | 17.8 µM (active) |
| CCO[C@@H]1O[C@H](C(COCc2ccccc2)OCc2ccccc2)[C@H](OCc2ccccc2)[C@H]1O (stereo partly specified) | 8.71 µM (active) |
| Cc1cc(-n2nc3ccc(Cl)cc3n2)c(O)c(C(C)(C)C)c1 | inactive |
| COc1c(C)c2c(c(O)c1C/C=C(\C)CCC(=O)OCCN1CCOCC1)C(=O)OC2 | 13.8 µM (active) |
| CC1(C)CCC[C@]2(C)[C@H]3CCO[C@]3(C)CC[C@@H]12 | inactive |
| CN(C)Cc1ccccc1O | inactive |
| CCCCC(CC)COC(=O)CCCCC(=O)OCc1ccccc1 (stereo unspecified) | 15.9 µM (active) |
| COc1cc(/C=C/c2ccccc2)oc(=O)c1 | 32.8 µM (active) |
| Cc1cc(C(C#N)c2ccc(Cl)cc2)c(Cl)cc1NC(=O)c1cc(I)cc(I)c1O (stereo unspecified) | 17.4 µM (active) |
| CCCCCC(C)OC(=O)COc1ccc(Cl)c2cccnc12 (stereo unspecified) | 11.2 µM (active) |
| CCCCC(CC)CN1CN(CC(CC)CCCC)CC(C)(N)C1 (stereo unspecified) | inactive |
| O=C(O)c1cc(=O)c2ccccc2o1 | inactive |
| CC1=Nc2ccccc2C1(C)C | 40 µM (active) |
| S=c1nccc[nH]1 | 20 µM (active) |
| Clc1sc(Cl)c(Cl)c1Cl | inactive |
| Cc1ccc(O)c(N)c1 | 15.9 µM (active) |
| S=C([S-])NCCNC(=S)[S-].S=C([S-])NCCNC(=S)[S-].[Mn+2].[Zn+2] | 3.09 µM (active) |

| SMILES | Potency |
| --- | --- |
| [Cu+] | 11.2 µM (active) |
| COC(=O)Nc1nc2ccc(C(=O)c3ccccc3)cc2[nH]1 | inactive |
| c1ccsc1 | inactive |
| CC[C@H](C)COC(=O)/C=C/c1ccc(N=Cc2ccc(OC)cc2)cc1 | 5.63 µM (active) |
| CCCCCCCC/C=C\CCCCCCCCN | 38.9 µM (active) |
| ClCCl | inactive |
| CC(=O)CC(=O)Nc1ccc(S(=O)(=O)O)cc1 | inactive |
| COc1ccc2c(c1)c(CC(=O)OC/C=C(\C)CC/C=C(\C)CCC=C(C)C)c(C)n2C(=O)c1ccc(Cl)cc1 | 17.4 µM (active) |
| CCCCCCCCCCC[C@@H](C[C@@H]1OC(=O)[C@H]1CCCCCC)OC(=O)[C@H](CC(C)C)NC=O | 2.75 µM (active) |
| O=c1oc2cc(O)ccc2c2oc3cc(O)ccc3c12 | 68.1 µM (active) |
| CCC(C)n1ncn(-c2ccc(N3CCN(c4ccc(OC[C@H]5CO[C@](Cn6cncn6)(c6ccc(Cl)cc6Cl)O5)cc4)CC3)cc2)c1=O (stereo partly specified) | 13.8 µM (active) |
| COC(=O)c1ccccc1C | inactive |
| C=CC(=O)OCCOC(=O)C=C | inactive |
| CCN(CC)c1ccc2c(-c3ccc(S(=O)(=O)O)cc3S(=O)(=O)[O-])c3ccc(=[N+](CC)CC)cc-3oc2c1 | 16.4 µM (active) |
| C#C[C@]1(OC(C)=O)CC[C@H]2[C@@H]3CCC4=C/C(=N/O)CC[C@@H]4[C@H]3CC[C@@]21CC | 11 µM (active) |
| Cc1cccc2cccnc12 | inactive |
| CN(C)[C@@H](CCOc1cccc2ccccc12)c1ccccc1 | 15.5 µM (active) |
| CC(C)(C)NSc1nc2ccccc2s1 | 16.2 µM (active) |
| COc1cc(C)ccc1O | inactive |

Target: Cytochrome P450 1A2 (Homo sapiens) (UniProt P05177)
Assay: Cytochrome P450 Family 1 Subfamily A Member 2 (CYP1A2) small molecule antagonists: luciferase reporter qHTS assay (AID 1671199)
Conditions: P450-Glo CYP1A2 enzyme, luciferin luminescence, 1 h; series mostly up to 115 µM
Outline: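 Inhibition of CYP1A2 conversion of proluciferin to luciferin, detected by luminescence. Reaction run 1 h at room temperature with NADPH regeneration after brief compound preincubation.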

Chain of Cytochrome P450 1A2 (Homo sapiens) (P05177 whole entry, looked up): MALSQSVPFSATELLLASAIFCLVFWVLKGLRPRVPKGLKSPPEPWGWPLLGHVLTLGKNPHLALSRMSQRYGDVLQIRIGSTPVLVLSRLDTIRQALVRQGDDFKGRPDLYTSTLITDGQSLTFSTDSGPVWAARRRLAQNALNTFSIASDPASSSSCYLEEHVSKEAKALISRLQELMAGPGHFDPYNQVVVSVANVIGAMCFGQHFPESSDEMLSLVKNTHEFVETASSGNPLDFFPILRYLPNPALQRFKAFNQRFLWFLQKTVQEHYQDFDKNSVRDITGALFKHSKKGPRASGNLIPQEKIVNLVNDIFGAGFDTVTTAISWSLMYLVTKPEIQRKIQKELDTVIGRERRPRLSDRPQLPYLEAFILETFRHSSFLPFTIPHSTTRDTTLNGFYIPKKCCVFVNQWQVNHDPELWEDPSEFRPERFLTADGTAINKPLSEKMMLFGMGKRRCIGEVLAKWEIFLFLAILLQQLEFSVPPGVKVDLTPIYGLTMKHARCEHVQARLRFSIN

| SMILES | Potency |
| --- | --- |
| CCCCOC(=O)CC | inactive |
| O=C(O)c1cc(-c2ccc(F)cc2F)ccc1O | inactive |
| c1ccc(C(O[C@@H]2CCCN(CCc3ccc4c(c3)OCO4)C2)c2ccccc2)cc1 | 39.9 µM (active) |
| CCO[C@@H]1O[C@H](C(COCc2ccccc2)OCc2ccccc2)[C@H](OCc2ccccc2)[C@H]1O (stereo partly specified) | inactive |
| Cc1cc(-n2nc3ccc(Cl)cc3n2)c(O)c(C(C)(C)C)c1 | inactive |
| COc1c(C)c2c(c(O)c1C/C=C(\C)CCC(=O)OCCN1CCOCC1)C(=O)OC2 | inactive |
| CC1(C)CCC[C@]2(C)[C@H]3CCO[C@]3(C)CC[C@@H]12 | inactive |
| CN(C)Cc1ccccc1O | inactive |
| CCCCC(CC)COC(=O)CCCCC(=O)OCc1ccccc1 (stereo unspecified) | 56.4 µM (active) |
| COc1cc(/C=C/c2ccccc2)oc(=O)c1 | 2.93 µM (active) |
| Cc1cc(C(C#N)c2ccc(Cl)cc2)c(Cl)cc1NC(=O)c1cc(I)cc(I)c1O (stereo unspecified) | inactive |
| CCCCCC(C)OC(=O)COc1ccc(Cl)c2cccnc12 (stereo unspecified) | 5.03 µM (active) |
| CCCCC(CC)CN1CN(CC(CC)CCCC)CC(C)(N)C1 (stereo unspecified) | inactive |
| O=C(O)c1cc(=O)c2ccccc2o1 | inactive |
| CC1=Nc2ccccc2C1(C)C | 63.4 µM (active) |
| S=c1nccc[nH]1 | 35.6 µM (active) |
| Clc1sc(Cl)c(Cl)c1Cl | inactive |
| Cc1ccc(O)c(N)c1 | 40 µM (active) |
| S=C([S-])NCCNC(=S)[S-].S=C([S-])NCCNC(=S)[S-].[Mn+2].[Zn+2] | 15.5 µM (active) |

| SMILES | Potency |
| --- | --- |
| [Cu+] | 39.9 µM (active) |
| COC(=O)Nc1nc2ccc(C(=O)c3ccccc3)cc2[nH]1 | 12.9 µM (active) |
| c1ccsc1 | inactive |
| CC[C@H](C)COC(=O)/C=C/c1ccc(N=Cc2ccc(OC)cc2)cc1 | 5.63 µM (active) |
| CCCCCCCC/C=C\CCCCCCCCN | 12.9 µM (active) |
| ClCCl | inactive |
| CC(=O)CC(=O)Nc1ccc(S(=O)(=O)O)cc1 | inactive |
| COc1ccc2c(c1)c(CC(=O)OC/C=C(\C)CC/C=C(\C)CCC=C(C)C)c(C)n2C(=O)c1ccc(Cl)cc1 | 17.4 µM (active) |
| CCCCCCCCCCC[C@@H](C[C@@H]1OC(=O)[C@H]1CCCCCC)OC(=O)[C@H](CC(C)C)NC=O | 24.5 µM (active) |
| O=c1oc2cc(O)ccc2c2oc3cc(O)ccc3c12 | 8.57 µM (active) |
| CCC(C)n1ncn(-c2ccc(N3CCN(c4ccc(OC[C@H]5CO[C@](Cn6cncn6)(c6ccc(Cl)cc6Cl)O5)cc4)CC3)cc2)c1=O (stereo partly specified) | inactive |
| COC(=O)c1ccccc1C | inactive |
| C=CC(=O)OCCOC(=O)C=C | inactive |
| CCN(CC)c1ccc2c(-c3ccc(S(=O)(=O)O)cc3S(=O)(=O)[O-])c3ccc(=[N+](CC)CC)cc-3oc2c1 | 20.7 µM (active) |
| C#C[C@]1(OC(C)=O)CC[C@H]2[C@@H]3CCC4=C/C(=N/O)CC[C@@H]4[C@H]3CC[C@@]21CC | inactive |
| Cc1cccc2cccnc12 | 44.5 µM (active) |
| CN(C)[C@@H](CCOc1cccc2ccccc12)c1ccccc1 | 7.76 µM (active) |
| CC(C)(C)NSc1nc2ccccc2s1 | 32.2 µM (active) |
| COc1cc(C)ccc1O | 39.9 µM (active) |
